# Records with an inconclusive call do not appear. Some compounds were tested as several samples or in several runs, with calls that do not always agree. Activity calls are given as the source filed them. Rule for the calls, unless noted: active = hit-call score of the fitted dose curve at least 0.9, where 1 is the maximum; inactive = score below 0.9.
# Columns and labels:
# [1] = molecular target: Estrogen-related receptor gamma (Homo sapiens) (UniProt P62508); assay: ATG_ERRg_TRANS: Attagene TRANS-FACTORIAL HepG2 Assay for human Estrogen-Related Receptor gamma (ERRg) (AID 2282977; active = hit-call score of the fitted dose curve at least 0.9, where 1 is the maximum;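 note: hits increase reporter signal over DMSO so potencies reflect activators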); settings: HepG2 Attagene TRANS reporter, ERRg transactivation
# Method in brief: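 Transient HepG2 transfectants, 24 h compound exposure, GAL4-UAS reporter mRNA by RT-PCR/6-FAM labelling/capillary electrophoresis; positive direction vs DMSO.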
# [2] = molecular target: Oxysterols receptor LXR-alpha (Homo sapiens) (UniProt Q13133); assay: ATG_LXRa_TRANS: Attagene TRANS-FACTORIAL HepG2 Assay for human Liver X Receptor alpha (LXRa) (AID 2282980; active = hit-call score of the fitted dose curve at least 0.9, where 1 is the maximum); settings: HepG2 Attagene TRANS reporter, LXRa transactivation
# Method in brief: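 Read-out: reporter transcript levels by RT-PCR plus capillary electrophoresis, fluorescence intensity. Transiently transfected HepG2, exogenous NR-GAL4 chimera, GAL4-UAS reporters; 24 h compound exposure. Activity = increase over DMSO negative control.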
# [3] = ATG_M_32_TRANS: Attagene TRANS-FACTORIAL HepG2 Assay for M32 Transcription Factor (Internal Marker) (AID 2282984; active = hit-call score of the fitted dose curve at least 0.9, where 1 is the maximum;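 note: transcript level of a background control reporter unit measured by RT-PCR and capillary electrophoresis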); settings: HepG2 Attagene TRANS M32 internal marker reporter
# Method in brief: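 HepG2 cells transiently transfected with multiple GAL4-UAS reporter transcription units, dosed for 24 hours; reporter mRNA quantified by RT-PCR, 6-FAM primer extension, HpaI digestion and capillary electrophoresis. Gain-of-signal fitted versus DMSO baseline; internal background-control marker.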
# [4] = molecular target: Transcriptional activator Myb (Homo sapiens) (UniProt P10242); assay: ATG_Myb_CIS: Attagene CIS-FACTORIAL HepG2 Assay for human Myeloblastosis (Myb) Proto-Oncogene Transcription Factor (AID 2282986); settings: HepG2 Attagene CIS-FACTORIAL Myb reporter transcription; actives raise or lower the signal
# Method in brief: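 Endogenous transcription factor activity at a Myb-responsive cis element is reported in human liver HepG2 cells after 24 h chemical treatment. Reporter mRNA is detected by RT-PCR and capillary electrophoresis fluorescence, with DMSO as baseline.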
# [5] = molecular target: Nuclear respiratory factor 1 (Homo sapiens) (UniProt Q16656); assay: ATG_NRF1_CIS: Attagene CIS-FACTORIAL HepG2 Assay for human Nuclear Respiratory Factor 1 (NRF1) Orphan Gene (AID 2282987); settings: HepG2 NRF1 cis-element reporter, Attagene multiplex; actives raise or lower the signal
# Method in brief: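 Human hepatoma HepG2 cells carrying transfected promoter-regulated reporter units were incubated with test chemicals for 24 h. Reporter transcripts were measured by RT-PCR plus capillary electrophoresis, and endpoints derived by bidirectional fitting with DMSO as baseline.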
# [6] = ATG_NFI_CIS: Attagene CIS-FACTORIAL HepG2 Assay for human Nuclear Factor I (NFI) (AID 2282989); settings: HepG2 cis-regulatory reporter, NFI response element transcription; actives raise or lower the signal
# Method in brief: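 Cells: human liver HepG2, transiently transfected with promoter-regulated reporter transcription units. Exposure 24 h. Detection: fluorescent RT-PCR products separated by capillary electrophoresis, normalised to DMSO negative control.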
# [7] = molecular target: Myc proto-oncogene protein (Homo sapiens) (UniProt P01106); assay: ATG_Myc_CIS: Attagene CIS-FACTORIAL HepG2 Assay for human Myelocytomatosis (Myc) Proto-Oncogene Transcription Factor (AID 2282990); settings: HepG2, Attagene cis-reporter transcription factor activity; actives raise or lower the signal
# Method in brief: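 HepG2 cells transiently transfected with multiple cis-promoter-driven reporter transcription units, so endogenous TF activity is read. After 24 h compound exposure, reporter mRNA was quantified by RT-PCR, 6-FAM labelling, HpaI digestion and capillary electrophoresis; bidirectional fit versus DMSO.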
# [8] = ATG_NF_kB_CIS: Attagene CIS-FACTORIAL HepG2 Assay for human Nuclear Factor Kappa B (NF-kB) (AID 2282991); settings: HepG2 Attagene cis-factorial NF-kB reporter mRNA; actives raise or lower the signal
# Method in brief: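 Multiplexed cis-reporter assay in transiently transfected HepG2. 24 h treatment; RNA isolated, RT-PCR, labelled fragments resolved by CE. DMSO baseline.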
# [9] = ATG_NRF2_ARE_CIS: Attagene CIS-FACTORIAL HepG2 Assay for human Nuclear Factor Erythroid 2 Related Factor 2 (NFR2) response to Antioxidant Response Elements (ARE) (AID 2282992); settings: HepG2 Attagene ARE/NRF2 reporter, transcription factor activity; actives raise or lower the signal;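 for AC50: reporter mRNA level measured by RT-PCR and capillary electrophoresis fluorescence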
# Method in brief: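 Cis-factorial assay: transfected HepG2 reporter library, 24 h dosing, mRNA readout via RT-PCR/CE; DMSO-referenced bidirectional analysis.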
# [10] = ATG_Oct_MLP_CIS: Attagene CIS-FACTORIAL HepG2 Assay for human Octamer-Binding Transcription Factor (Oct) (AID 2282993); settings: HepG2 Attagene cis-factorial Oct reporter, mRNA; actives raise or lower the signal
# Method in brief: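 HepG2, transient MRTU transfection, cis promoter elements; 24 h dosing; RT-PCR/CE fluorescence read-out of reporter mRNA; fit both directions vs DMSO.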
# [11] = molecular target: Cellular tumor antigen p53 (Homo sapiens) (UniProt P04637); assay: ATG_p53_CIS: Attagene CIS-FACTORIAL HepG2 Assay for human p53 Transcription Factor (AID 2282994); settings: HepG2 p53 cis-element reporter, Attagene mRNA; actives raise or lower the signal
# Method in brief: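 Using HepG2 hepatoma cells carrying cis-acting multiplexed reporters, mRNA induction is detected after a 24 h exposure. Gain- and loss-of-signal responses are fitted relative to DMSO-treated cells.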
# [12] = molecular target: Glucocorticoid receptor (Homo sapiens) (UniProt P04150); assay: ATG_GR_TRANS: Attagene TRANS-FACTORIAL HepG2 Assay for human Glucocorticoid Receptor (GR) (AID 2282978; active = hit-call score of the fitted dose curve at least 0.9, where 1 is the maximum;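 note: activators score as hits since higher reporter transcript over DMSO is fitted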); settings: HepG2 Attagene TRANS GR reporter, mRNA transcription
# Method in brief: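 Multiplexed TRANS reporter system, HepG2; 24 h exposure; RNA → oligo(dT) RT → reporter-specific PCR → 6-FAM primer extension → HpaI cut → CE fluorescence. Gain-of-signal vs DMSO.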
# [13] = molecular target: Bile acid receptor (Homo sapiens) (UniProt Q96RI1); assay: ATG_FXR_TRANS: Attagene TRANS-FACTORIAL HepG2 Assay for Farnesoid X Receptor (FXR) (AID 2282979; active = hit-call score of the fitted dose curve at least 0.9, where 1 is the maximum;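 note: hits raise reporter mRNA above DMSO so AC50 marks FXR activation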); settings: HepG2 Attagene TRANS FXR-GAL4 reporter transcription
# Method in brief: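 Read-out: fluorescent reporter transcripts quantified by capillary electrophoresis after RT-PCR of total RNA. Source cells were HepG2 transiently carrying chimeric NR-GAL4 plus GAL4-UAS reporter units, dosed 24 h. Activity fitted upward relative to DMSO baseline.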
# [14] = molecular target: Oxysterols receptor LXR-beta (Homo sapiens) (UniProt P55055); assay: ATG_LXRb_TRANS: Attagene TRANS-FACTORIAL HepG2 Assay for human Liver X Receptor beta (LXRb) (AID 2282981; active = hit-call score of the fitted dose curve at least 0.9, where 1 is the maximum); settings: HepG2 Attagene TRANS GAL4-LXRb reporter, mRNA
# Method in brief: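 HepG2 cells transiently transfected with multiple reporter transcription units carrying chimeric NR-Gal4 proteins acting on GAL4-UAS reporters; compound exposure 24 h. Reporter mRNA quantified by RT-PCR, 6-FAM labelling, HpaI digestion and capillary electrophoresis; gain of signal versus DMSO.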
# [15] = ATG_M_06_TRANS: Attagene TRANS-FACTORIAL HepG2 Assay for M06 Transcription Factor (Internal Marker) (AID 2282983; active = hit-call score of the fitted dose curve at least 0.9, where 1 is the maximum); settings: HepG2 Attagene TRANS M06 internal marker reporter
# Method in brief: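 After a 24 h chemical treatment of transfected HepG2, RNA underwent DNase I treatment, reverse transcription and reporter-specific PCR; labelled, HpaI-digested products were sized by capillary electrophoresis. Signal increase relative to DMSO defined activity.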
# [16] = molecular target: Nuclear receptor subfamily 4 group A member 2 (Homo sapiens) (UniProt P43354); assay: ATG_NURR1_TRANS: Attagene TRANS-FACTORIAL HepG2 Assay for human Nuclear Receptor Related Protein 1 (NURR1) (AID 2282985; active = hit-call score of the fitted dose curve at least 0.9, where 1 is the maximum); settings: HepG2 Attagene TRANS reporter, mRNA readout
# Method in brief: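 HepG2 cells transiently transfected with GAL4-UAS reporter units and chimeric NR-Gal4 constructs; chemical exposure 24 h. Reporter mRNA quantified by RT-PCR, fluorescent labelling and capillary electrophoresis; gain of signal fitted relative to DMSO baseline.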
# [17] = BSK_3C_TissueFactor: BioMAP Diversity Plus: 3C Assay for Tissue Factor Biomarker Activity (AID 2282997); settings: BioMAP 3C HUVEC, tissue factor biomarker readout; actives raise or lower the signal
# Method in brief: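 Human vascular primary cells (umbilical vein endothelium) received test chemical; Tissue Factor was determined by ELISA at 24 h, and both gain and loss of signal versus DMSO were fitted.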
# [18] = BSK_3C_uPAR: BioMAP Diversity Plus: 3C Assay for Urokinase-type plasminogen activator receptor (uPAR) Biomarker Activity (AID 2282998); settings: BioMAP 3C HUVEC, uPAR biomarker ELISA; actives raise or lower the signal
# Method in brief: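 A multiplexed primary-cell system built on human umbilical vein endothelium was used, with chemical present for 24 h before reading. Cell-surface uPAR was detected by ELISA; signal change in either direction counted against DMSO.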
# [19] = ATG_GAL4_TRANS: Attagene TRANS-FACTORIAL HepG2 Assay for GAL4 (Internal Marker) (AID 2282976; active = hit-call score of the fitted dose curve at least 0.9, where 1 is the maximum); settings: HepG2 Attagene TRANS GAL4 internal marker reporter
# Method in brief: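 RT-PCR/capillary electrophoresis readout of reporter mRNA. HepG2, transient MRTU transfection (GAL4-UAS reporters), 24 h compound exposure. Background-control endpoint, positive direction vs DMSO baseline.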
# [20] = molecular target: Hepatocyte nuclear factor 4-alpha (Homo sapiens) (UniProt P41235); assay: ATG_HNF4a_TRANS: Attagene TRANS-FACTORIAL HepG2 Assay for human Hepatocyte Nuclear Factor 4 alpha (HNF4a) (AID 2282982; active = hit-call score of the fitted dose curve at least 0.9, where 1 is the maximum); settings: HepG2 HNF4a transactivation reporter, mRNA readout
# Method in brief: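 HepG2 cells transiently transfected with multiplexed GAL4-UAS reporter units responsive to chimeric NR-GAL4 proteins; compound exposure 24 h. Reporter mRNA quantified by RT-PCR, 6-FAM labelling, HpaI digestion and capillary electrophoresis; gain of signal versus DMSO baseline.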
# Estrogen-related receptor gamma (Homo sapiens), sequence (P62508 whole entry, looked up, the tested form may be a part): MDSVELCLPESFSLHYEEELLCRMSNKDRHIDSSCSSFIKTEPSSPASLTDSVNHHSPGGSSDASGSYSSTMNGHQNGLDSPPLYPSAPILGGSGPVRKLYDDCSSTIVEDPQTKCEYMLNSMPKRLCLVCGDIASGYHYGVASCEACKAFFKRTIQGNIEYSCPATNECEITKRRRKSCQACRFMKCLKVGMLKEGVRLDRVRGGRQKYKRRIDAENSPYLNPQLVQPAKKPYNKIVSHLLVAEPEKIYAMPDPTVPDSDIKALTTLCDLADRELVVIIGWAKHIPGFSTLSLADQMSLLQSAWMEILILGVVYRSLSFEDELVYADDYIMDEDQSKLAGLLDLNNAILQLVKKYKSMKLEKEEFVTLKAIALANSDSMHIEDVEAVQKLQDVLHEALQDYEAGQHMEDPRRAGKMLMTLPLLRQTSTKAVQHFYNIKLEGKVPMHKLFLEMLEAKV
# Transcriptional activator Myb (Homo sapiens), sequence (P10242 whole entry, looked up): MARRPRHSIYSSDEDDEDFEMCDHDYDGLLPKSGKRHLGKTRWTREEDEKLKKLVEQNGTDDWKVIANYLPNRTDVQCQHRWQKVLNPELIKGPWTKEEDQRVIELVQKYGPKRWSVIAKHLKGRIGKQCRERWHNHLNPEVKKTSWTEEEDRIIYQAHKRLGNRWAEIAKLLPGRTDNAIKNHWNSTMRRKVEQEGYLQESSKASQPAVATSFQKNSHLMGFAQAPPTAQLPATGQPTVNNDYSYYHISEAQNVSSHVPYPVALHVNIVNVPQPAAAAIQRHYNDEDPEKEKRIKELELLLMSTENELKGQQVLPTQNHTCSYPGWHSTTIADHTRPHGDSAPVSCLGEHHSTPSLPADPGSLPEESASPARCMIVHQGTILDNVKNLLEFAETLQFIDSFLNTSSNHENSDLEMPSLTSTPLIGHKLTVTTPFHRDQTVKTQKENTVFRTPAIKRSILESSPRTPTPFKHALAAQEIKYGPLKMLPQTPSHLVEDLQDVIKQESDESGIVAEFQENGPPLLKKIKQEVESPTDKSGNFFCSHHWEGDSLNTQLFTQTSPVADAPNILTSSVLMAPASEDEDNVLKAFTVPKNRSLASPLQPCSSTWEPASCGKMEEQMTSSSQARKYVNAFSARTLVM
# Bile acid receptor (Homo sapiens), sequence (Q96RI1 whole entry, looked up, the tested form may be a part): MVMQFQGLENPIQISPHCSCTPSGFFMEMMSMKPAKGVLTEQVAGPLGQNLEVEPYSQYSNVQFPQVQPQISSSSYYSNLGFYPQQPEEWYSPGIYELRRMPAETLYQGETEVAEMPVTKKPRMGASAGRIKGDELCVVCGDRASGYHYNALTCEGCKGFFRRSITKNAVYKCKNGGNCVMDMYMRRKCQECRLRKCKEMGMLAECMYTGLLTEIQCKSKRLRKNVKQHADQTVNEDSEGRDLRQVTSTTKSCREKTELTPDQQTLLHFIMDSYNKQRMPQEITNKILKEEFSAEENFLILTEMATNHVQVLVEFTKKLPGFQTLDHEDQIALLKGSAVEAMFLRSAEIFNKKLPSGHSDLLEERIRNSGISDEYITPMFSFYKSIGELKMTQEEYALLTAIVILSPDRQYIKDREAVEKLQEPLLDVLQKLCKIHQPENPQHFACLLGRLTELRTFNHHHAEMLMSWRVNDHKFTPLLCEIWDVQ
# Cellular tumor antigen p53 (Homo sapiens), sequence (P04637 whole entry, looked up): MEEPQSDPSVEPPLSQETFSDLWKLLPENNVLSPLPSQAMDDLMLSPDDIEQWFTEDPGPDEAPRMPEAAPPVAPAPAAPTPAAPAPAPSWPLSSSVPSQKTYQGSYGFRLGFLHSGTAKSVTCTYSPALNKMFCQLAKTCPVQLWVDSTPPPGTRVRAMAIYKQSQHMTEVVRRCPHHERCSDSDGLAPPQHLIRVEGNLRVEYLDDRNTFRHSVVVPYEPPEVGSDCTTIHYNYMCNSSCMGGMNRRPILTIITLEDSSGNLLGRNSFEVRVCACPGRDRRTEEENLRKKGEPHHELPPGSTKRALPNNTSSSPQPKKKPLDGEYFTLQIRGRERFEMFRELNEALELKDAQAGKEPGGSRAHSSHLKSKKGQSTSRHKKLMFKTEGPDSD
# Nuclear receptor subfamily 4 group A member 2 (Homo sapiens), sequence (P43354 whole entry, looked up, the tested form may be a part): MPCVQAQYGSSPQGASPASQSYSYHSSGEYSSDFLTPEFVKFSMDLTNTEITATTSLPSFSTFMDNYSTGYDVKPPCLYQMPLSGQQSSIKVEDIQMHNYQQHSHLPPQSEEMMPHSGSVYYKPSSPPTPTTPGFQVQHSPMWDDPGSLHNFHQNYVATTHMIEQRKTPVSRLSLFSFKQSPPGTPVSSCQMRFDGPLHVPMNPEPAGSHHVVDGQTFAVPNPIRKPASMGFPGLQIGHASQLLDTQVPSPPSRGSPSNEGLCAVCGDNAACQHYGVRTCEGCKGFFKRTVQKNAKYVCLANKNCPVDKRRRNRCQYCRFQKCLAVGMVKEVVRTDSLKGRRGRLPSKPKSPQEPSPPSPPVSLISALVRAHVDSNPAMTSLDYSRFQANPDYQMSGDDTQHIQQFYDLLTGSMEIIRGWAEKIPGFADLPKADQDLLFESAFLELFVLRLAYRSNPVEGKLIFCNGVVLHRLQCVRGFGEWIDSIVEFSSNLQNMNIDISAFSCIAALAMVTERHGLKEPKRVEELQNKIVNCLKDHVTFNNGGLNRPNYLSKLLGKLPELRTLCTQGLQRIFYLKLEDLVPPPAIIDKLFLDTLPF
# Glucocorticoid receptor (Homo sapiens), sequence (P04150 whole entry, looked up): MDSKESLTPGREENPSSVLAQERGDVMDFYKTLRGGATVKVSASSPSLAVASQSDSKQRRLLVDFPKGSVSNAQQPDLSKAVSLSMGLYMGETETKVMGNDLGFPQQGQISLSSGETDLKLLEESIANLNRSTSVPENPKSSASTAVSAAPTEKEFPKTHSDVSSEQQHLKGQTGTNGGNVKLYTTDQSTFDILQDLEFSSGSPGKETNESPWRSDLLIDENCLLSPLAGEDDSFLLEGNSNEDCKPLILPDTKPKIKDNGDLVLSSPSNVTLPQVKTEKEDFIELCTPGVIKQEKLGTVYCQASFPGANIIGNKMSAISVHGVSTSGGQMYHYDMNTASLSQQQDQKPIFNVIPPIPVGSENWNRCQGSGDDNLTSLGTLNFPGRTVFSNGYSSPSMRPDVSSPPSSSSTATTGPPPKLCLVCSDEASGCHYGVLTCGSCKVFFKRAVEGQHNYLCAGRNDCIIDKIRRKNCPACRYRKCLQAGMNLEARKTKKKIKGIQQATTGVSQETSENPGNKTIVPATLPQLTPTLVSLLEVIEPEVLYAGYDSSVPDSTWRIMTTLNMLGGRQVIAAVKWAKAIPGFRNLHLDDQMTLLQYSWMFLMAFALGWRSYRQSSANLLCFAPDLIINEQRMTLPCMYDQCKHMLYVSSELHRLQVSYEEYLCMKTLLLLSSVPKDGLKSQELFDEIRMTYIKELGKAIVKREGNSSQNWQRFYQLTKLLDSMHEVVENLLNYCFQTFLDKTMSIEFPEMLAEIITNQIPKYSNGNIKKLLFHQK
# Myc proto-oncogene protein (Homo sapiens), sequence (P01106 whole entry, looked up): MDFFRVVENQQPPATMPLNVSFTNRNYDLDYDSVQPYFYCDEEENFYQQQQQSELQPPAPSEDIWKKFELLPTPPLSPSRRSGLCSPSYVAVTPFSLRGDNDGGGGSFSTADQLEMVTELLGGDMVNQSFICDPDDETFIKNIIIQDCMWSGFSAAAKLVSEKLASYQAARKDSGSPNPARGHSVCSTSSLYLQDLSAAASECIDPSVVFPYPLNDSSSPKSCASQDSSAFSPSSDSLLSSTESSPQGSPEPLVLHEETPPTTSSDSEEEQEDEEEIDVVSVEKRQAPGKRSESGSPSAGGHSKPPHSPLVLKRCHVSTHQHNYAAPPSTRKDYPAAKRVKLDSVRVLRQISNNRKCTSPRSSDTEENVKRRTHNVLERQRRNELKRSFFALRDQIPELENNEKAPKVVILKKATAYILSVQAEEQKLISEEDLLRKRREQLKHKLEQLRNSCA
# Oxysterols receptor LXR-alpha (Homo sapiens), sequence (Q13133 whole entry, looked up, the tested form may be a part): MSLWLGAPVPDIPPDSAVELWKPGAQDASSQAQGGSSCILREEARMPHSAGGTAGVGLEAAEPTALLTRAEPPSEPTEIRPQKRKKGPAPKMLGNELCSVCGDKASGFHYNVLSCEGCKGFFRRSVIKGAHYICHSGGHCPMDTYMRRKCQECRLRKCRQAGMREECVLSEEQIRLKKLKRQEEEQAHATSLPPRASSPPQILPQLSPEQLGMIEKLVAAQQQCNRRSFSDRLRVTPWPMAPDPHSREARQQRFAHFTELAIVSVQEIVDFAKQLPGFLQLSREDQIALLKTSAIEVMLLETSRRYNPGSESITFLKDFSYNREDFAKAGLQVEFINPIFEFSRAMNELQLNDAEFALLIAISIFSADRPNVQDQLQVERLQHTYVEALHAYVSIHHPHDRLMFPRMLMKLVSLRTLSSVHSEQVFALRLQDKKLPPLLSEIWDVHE
# Nuclear respiratory factor 1 (Homo sapiens), sequence (Q16656 whole entry, looked up): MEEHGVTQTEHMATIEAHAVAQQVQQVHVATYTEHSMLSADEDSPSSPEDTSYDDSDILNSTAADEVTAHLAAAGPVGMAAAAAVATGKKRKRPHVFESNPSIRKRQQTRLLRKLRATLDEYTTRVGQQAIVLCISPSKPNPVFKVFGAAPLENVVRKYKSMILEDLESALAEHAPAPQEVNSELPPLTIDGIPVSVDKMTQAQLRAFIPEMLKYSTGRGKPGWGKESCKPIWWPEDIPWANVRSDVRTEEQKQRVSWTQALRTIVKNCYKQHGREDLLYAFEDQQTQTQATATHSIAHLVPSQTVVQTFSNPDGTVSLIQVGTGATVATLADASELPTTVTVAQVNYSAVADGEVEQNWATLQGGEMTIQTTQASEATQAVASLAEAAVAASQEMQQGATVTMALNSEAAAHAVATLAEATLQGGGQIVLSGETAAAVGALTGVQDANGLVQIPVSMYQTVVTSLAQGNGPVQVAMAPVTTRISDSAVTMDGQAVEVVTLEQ
smiles,measurement,setting,value
CNC(=O)Oc1ccc(N(C)C)c(C)c1,outcome,[1],inactive
same,outcome,[2],inactive
same,outcome,[3],inactive
same,outcome,[4],inactive
same,outcome,[5],inactive
same,outcome,[6],inactive
same,outcome,[7],inactive
same,outcome,[8],inactive
same,outcome,[9],inactive
same,outcome,[10],inactive
same,outcome,[11],inactive
ClC(Cl)=C(c1ccc(Cl)cc1)c1ccccc1Cl,outcome,[12],inactive
same,outcome,[13],inactive
same,outcome,[14],inactive
same,outcome,[15],inactive
same,outcome,[16],inactive
same,outcome,[4],inactive
same,outcome,[5],inactive
same,AC50,[6],181 µM (active)
same,outcome,[7],inactive
same,outcome,[8],inactive
same,AC50,[9],35.3 µM (active)
same,AC50,[10],100 µM (active)
same,outcome,[11],inactive
same,AC50,[17],20 µM (active)
same,AC50,[18],10.5 µM (active)
CC1=C(C(=O)Nc2ccccc2)S(=O)(=O)CCO1,outcome,[12],inactive
same,outcome,[13],inactive
same,outcome,[2],inactive
same,outcome,[14],inactive
same,outcome,[15],inactive
same,outcome,[16],inactive
same,outcome,[4],inactive
same,outcome,[5],inactive
same,outcome,[6],inactive
same,outcome,[7],inactive
same,AC50,[8],122 µM (active)
same,AC50,[9],2.92 µM (active)
same,outcome,[10],inactive
same,AC50,[11],58 µM (active)
CCOP(=S)(S)OCC,outcome,[19],inactive
same,outcome,[13],inactive
same,outcome,[2],inactive
same,outcome,[15],inactive
same,outcome,[3],inactive
same,outcome,[16],inactive
same,outcome,[4],inactive
same,outcome,[5],inactive
same,outcome,[6],inactive
same,outcome,[7],inactive
same,AC50,[9],67.4 µM (active)
same,outcome,[10],inactive
same,outcome,[11],inactive
same,outcome,[17],inactive
same,outcome,[18],inactive
CCOP(=S)(NC(C)C)Oc1ccccc1C(=O)OC(C)C (configuration not stated),outcome,[1],inactive
same,outcome,[12],inactive
same,outcome,[13],inactive
same,outcome,[20],inactive
same,outcome,[15],inactive
same,AC50,[16],57.4 µM (active)
same,outcome,[4],inactive
same,outcome,[5],inactive
same,outcome,[6],inactive
same,outcome,[7],inactive
same,outcome,[9],inactive
same,outcome,[10],inactive
same,outcome,[11],inactive
same,outcome,[17],inactive
same,outcome,[18],inactive
C=CC(=O)OCC(F)(F)C(F)F,outcome,[19],inactive
same,outcome,[12],inactive
same,outcome,[15],inactive
same,outcome,[3],inactive
same,outcome,[16],inactive
same,outcome,[4],inactive
same,outcome,[5],inactive
same,outcome,[6],inactive
same,outcome,[7],inactive
same,AC50,[8],76 µM (active)
same,AC50,[9],50.3 µM (active)
same,outcome,[10],inactive
same,AC50,[11],206 µM (active)
same,AC50,[17],24.6 µM (active)
same,outcome,[17],inactive
same,outcome,[18],inactive
COP(N)(=S)OC,outcome,[19],inactive
same,outcome,[12],inactive
same,outcome,[3],inactive
same,outcome,[4],inactive
same,outcome,[5],inactive
same,outcome,[6],inactive
same,outcome,[7],inactive
same,outcome,[8],inactive
same,outcome,[9],inactive
same,outcome,[10],inactive
same,outcome,[11],inactive
same,outcome,[17],inactive
same,outcome,[18],inactive
O=C(O)C(F)(F)C(F)(F)C(=O)O,outcome,[1],inactive
same,outcome,[13],inactive
same,outcome,[2],inactive
same,outcome,[15],inactive
same,outcome,[16],inactive
same,outcome,[4],inactive
same,outcome,[5],inactive
same,outcome,[6],inactive
same,outcome,[7],inactive
same,outcome,[8],inactive
same,outcome,[9],inactive
same,outcome,[10],inactive
same,outcome,[11],inactive
same,outcome,[17],inactive
same,outcome,[18],inactive
CN(C)C(=O)Cl,outcome,[1],inactive
same,outcome,[12],inactive
same,outcome,[15],inactive
same,outcome,[3],inactive
same,outcome,[4],inactive
same,outcome,[5],inactive
same,outcome,[6],inactive
same,outcome,[7],inactive
same,outcome,[8],inactive
same,outcome,[9],inactive
same,outcome,[10],inactive
same,outcome,[17],inactive
same,outcome,[18],inactive
